PubChem BioAssay (Tox21)
Inconclusive results are not listed. Calls of active or inactive are those of the source. Calls follow the shape of the dose curve; as a rule, active = well fitted activation curve with a large enough effect in the repeat runs; inconclusive = weak or mixed curves; inactive = flat fitted curve, though single readings scatter.
% is scaled to controls: 0 for no effect and ±100 for the full control effect.

Assay: A CellTox Green Cytotoxicity Assay to monitor cytotoxicity in HEK293 cells - 16 hour (AID 1224888); also: nearly all actives have a fitted effect of over 35% in size
Conditions: CellTox Green fluorescence, active compounds read high; series mostly up to 76.8 µM; activity change: at the top concentration
Text: National Center for Advancing Translational Sciences [NCATS]
NIH Chemical Genomics Center [NCGC]
U.S. Environmental Protection Agency [EPA]
National Institutes of Environmental Health Sciences [NIEHS]
National Toxicology Program [NTP]
Cell-based models are critical for drug discovery. Determining the natural cytotoxic effects resulting from test compounds is an essential research activity. A CellTox Green Cytotoxicity Assay to monitor cytotoxicity in real time of continues cell culture during 40 hours of the compound treatment was used to screen Tox21 10K library compounds in Hek293 cells. CellTox Green Cytotoxicity Assay is a nonlytic, homogeneous, biofluorescent method to measure cytotoxicity in cell culture after experimental manipulation. The assay system uses a proprietary asymmetric cyanine dye that is excluded from viable cells but preferentially stains the dead cell's DNA. […] Viable cells produce no appreciable increases in fluorescence. Therefore, the fluorescence signal produced by the binding interaction with dead cell DNA is proportional to cytotoxicity.
The mixture of Hek293 cell suspension and reagents were dispensed at 600cells/6 ul/well in 1536-well tissue culture treated black solid bottom plates using a Multidrop dispenser. After the assay plates were incubated at a 37 C/5% CO2 incubator for 5 hours, 23 nL of compounds dissolved in DMSO, positive and negative controls was transferred to the assay plate by a pintool work station. The plates were incubated at 37 C for 40 hours. The fluorescence intensity were measured at 0h, 8h, 16h, 24h, 32h and 40h time points using ViewLux plate reader during compound treatment.
With `Cc1cccc(C)c1NC(=O)c1ccccc1C(=O)O` the “activity change” value was -0.236% [at 35.3 µM] (inactive). For `O=P(O)(O)OP(=O)(O)O`, the “activity change” value was -11% (inactive). In the case of `O=S(=O)(O)c1cc(O)c2ccc(Nc3ccccc3)cc2c1`, the “activity change” value is reported as 3.34% (inactive). For `C#CC(C)N(C)C(=O)Nc1ccc(Cl)cc1` (stereo not given), the “activity change” value was -16.5% (inactive). In the case of `O=C1c2ccccc2C(=O)C1c1ccccc1`, the “activity change” value is reported as -6.83% [at 35.3 µM] (inactive). In the case of `O=C(CS(=O)Cc1ccco1)NC/C=C\COc1cc(CN2CCCCC2)ccn1` (stereo not given), the “activity change” value is reported as 0.106% [at 35.3 µM] (inactive). For `CC(=O)c1sc(C)nc1C`, the “activity change” value was -9.09% (inactive). For `C[C@@H](O)[C@H]1C(=O)N2C(C(=O)O)=C(SCCN=CN)C[C@H]12`, the “activity change” value was -21.3% [at 35.3 µM] (inactive). For `CC(C)OC(=O)CCCCC(=O)OC(C)C`, the “activity change” value was -7.93% (inactive). With `CC(COC(C)(C)C)OCCCO` (stereo not given) the “activity change” value was -14.5% (inactive). For `CCCCN`, the “activity change” value was -15% [at 35.3 µM] (inactive). For `CC(N)C(=O)OC(C)(C)Cc1ccc(Cl)cc1` (stereo not given), the “activity change” value was -13.4% [at 35.3 µM] (inactive). In the case of `COc1cc2c(cc1OC)[C@@H]1CC(=O)[C@@H](CC(C)C)CN1CC2`, the “activity change” value is reported as 0.858% [at 35.3 µM] (inactive). With `CCOc1cc([N+](=O)[O-])c(OCC)cc1N1CCOCC1` the “activity change” value was -10.5% (inactive). With `CNC(=O)[C@H]1O[C@@H](n2cnc3c(NCc4cc(Cl)ccc4OCc4cc(C)no4)ncnc32)[C@H](O)[C@@H]1N` the “activity change” value was -4.52% (inactive). With `O=C(Nc1ccc(Cl)c(Cl)c1)C1CC1` the “activity change” value was -1.23% [at 35.3 µM] (inactive). With `CC(=O)Nc1ccc(S(=O)(=O)Nc2ccc([N+](=O)[O-])cc2)cc1` the “activity change” value was -0.13% [at 35.3 µM] (inactive). In the case of `CCCCCCCCCC(C)=O`, the “activity change” value is reported as 14% (inactive). In the case of `CCCC(=O)C(C)=O`, the “activity change” value is reported as -9.56% (inactive). With `O=C(OCC(O)CO)c1ccccc1Nc1ccnc2c(C(F)(F)F)cccc12` (stereo not given) the “activity change” value was -9.84% [at 35.3 µM] (inactive). With `CC(C)NCC(O)COc1cccc2[nH]ccc12` (stereo not given) the “activity change” value was -0.788% [at 35.3 µM] (inactive). In the case of `CC(C)(C)NC(N)=O`, the “activity change” value is reported as 16.5% (inactive). With `COCCOC(=O)C1=C(C)NC(C)=C(C(=O)OC(C)C)C1c1cccc([N+](=O)[O-])c1` (stereo not given) the “activity change” value was -15% [at 35.3 µM] (inactive). For `CCOC(=O)c1ncn2c1CN(C)C(=O)c1cc(F)ccc1-2`, the “activity change” value was -5.26% [at 35.3 µM] (inactive). For `CCCCCOC(=O)CCC`, the “activity change” value was 26.6% (inactive). In the case of `O=S(=O)(O)CCN1CCN(CCO)CC1`, the “activity change” value is reported as 12.5% (inactive). For `Cc1cc(Cl)c(C)cc1Cl`, the “activity change” value was -1.3% (inactive). For `OC[C@H](Cc1cccc(O)c1)[C@H](CO)Cc1cccc(O)c1`, the “activity change” value was -7.06% (inactive). With `COC(=O)C1CC(=O)C(C(=O)OC)CC1=O` (stereo not given) the activity change was 2.56% [at 6.97 µM] (inactive). In the case of `Oc1ccccc1-c1nnco1`, the “activity change” value is reported as -9.23% [at 35.3 µM] (inactive). For `COc1cc(NS(=O)(=O)c2ccc(N)cc2)nc(OC)n1`, the “activity change” value was -14.2% [at 35.3 µM] (inactive). In the case of `CC(CC=O)CCCC(C)(C)O` (stereo not given), the “activity change” value is reported as -6.53% (inactive). With `CN1CCN(CC(=O)N2c3ccccc3C(=O)Nc3cccnc32)CC1` the activity change was -1.08% [at 6.97 µM] (inactive). With `C=CCCCCCCCCCCCC` the “activity change” value was -4.91% (inactive). In the case of `CCOC(=O)c1ccc(OC(=O)CCCCCN=C(N)N)cc1`, the “activity change” value is reported as -9.03% [at 35.3 µM] (inactive). In the case of `CCCCNc1ccc(C(=O)OCCN(C)C)cc1`, the “activity change” value is reported as -15.8% [at 35.3 µM] (inactive). With `Cc1[nH]cnc1-c1ccc(Cl)cc1` the “activity change” value was -4.39% [at 35.3 µM] (inactive). For `CCCC/C=C/C=C\C=O`, the “activity change” value was -18.9% (inactive). In the case of `CC(=C(CCOC(=O)C(C)C)SSC(CCOC(=O)C(C)C)=C(C)N(C=O)Cc1cnc(C)nc1N)N(C=O)Cc1cnc(C)nc1N`, the “activity change” value is reported as 1.55% [at 35.3 µM] (inactive). For `COc1cc(N)ccc1C`, the “activity change” value was -13.6% (inactive).
